Hits are enriched below; roughly 4.3% of the tested compounds scored in any of these assays.
rCAG RNA binder: r(CAG) repeat RNA binding; AID 651821; TO-PRO-1 dye displacement fluorescence; 370,000 compounds, 1.3% hits; inhibition, % at 3 µM;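 active = inhibition above the plate cutoff, the mean of all test compounds on that plate plus 3 SD, cut at about 35% in these data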;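 note: 0% = DMSO alone and 100% = 100 µM mitoxantrone as full dye displacement; higher means more dye released from RNA so lower well fluorescence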
NadD block: inhibitors of Staphylococcus aureus NadD; purified NadD enzyme, colorimetric absorbance read-out; AID 602399; 360,000 compounds, 0.78% hits; inhibition, % at 20 µM; in the data active = inhibition above about 26%
FAS-TE inh: inhibitors of human fatty acid synthase thioesterase domain. P49327. recombinant FAS-TE, OMFH fluorogenic substrate, fluorescence endpoint. inhibition, % at 15 µM. 360,000 compounds, 0.67% hits;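 active = compounds whose normalised, plate-corrected inhibition of enzyme fluorescence in the single-dose primary screen is 50% or more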;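 note: 0% = DMSO with enzyme and 100% = substrate without enzyme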
GRIN3A LBD mod: NR3A (human) ligand-binding domain modulation; NR3A LBD differential scanning fluorimetry, Tm shift; 0% = protein alone, 100% = glycine-bound protein; Tm shift relative to glycine control, % at 25 µM; 340,000 compounds, 2.5% hits; AID 1259313;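 active = melting temperature shift of at least 10% of the positive control shift, at one fixed dose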
Starred values were filed as active, the others as inactive; . = no result shown.

SMILES	rCAG RNA binder	NadD block	FAS-TE inh	GRIN3A LBD mod
COc1ccc(-c2nnn3c2Cn2c4ccccc4c(=O)n2[C@@H](C(C)C)C3)cc1	5	.	.	.
C(=Nc1ccc(Nc2ccccc2)cc1)c1ccc2ccccc2c1	.	0	2	-13
COc1ccc(Nc2nc(-c3ccccc3)nc3ccccc23)cc1S(=O)(=O)N1CCOCC1	33	8	48	11*
Cc1ccc(N2C(=O)CS/C2=C(\C(Cl)=C(Cl)Cl)[N+](=O)[O-])cc1	33	7	-12	11*
CC[n+]1c(C)sc2c(C)cc(C)cc21	-3	2	-10	3
CC(=O)Nc1ccc(S(=O)(=O)N(C)CC(=O)OCC(=O)N2CCCCC2)cc1	1	-4	-8	-1
COc1ccc(OC)c(-c2csc(NC(=O)CSc3ccc(Br)cc3)n2)c1	6	-3	21	19*
O=C(O)CCCCCN1C(=O)/C(=C\c2ccc(-c3ccc(Cl)cc3)o2)SC1=S	3	8	-7	0
O=C(CCCN1C(=O)S/C(=C\C=C\c2ccccc2)C1=O)Nc1ccc(O)cc1	9	4	3	4
NS(=O)(=O)c1ccc(NC(=O)/C=C/c2ccc3c(c2)OCO3)cc1	4	-1	-1	12*
O=C(NC1CCS(=O)(=O)C1)Oc1ccccc1 (centres undefined)	-5	5	-9	-1
COc1cc(Br)cc(/C=N/NC(=O)Cc2ccc(C(F)(F)F)cc2[N+](=O)[O-])c1O	6	39*	15	25*
COc1cc2c(cc1NC(=O)/C=C/c1cc(OC)c(OC)c(OC)c1)oc1ccccc12	14	-2	33	27*
COc1ccc(C(=O)c2sc(Nc3ccccc3)c(C(=O)Nc3ccc(OC)c(OC)c3)c2N)cc1	22	12	27	-5
O=C(OC12CCCN(C1)/C(=C/c1ccc(Cl)cc1)C2)C1CCCCC1 (centres undefined)	4	.	.	.
O=C(Nc1c(-c2ccc(F)cc2)nc2ncccn12)c1ccc(F)cc1	1	.	.	.
Cc1cc(C)nc(NS(=O)(=O)c2ccc(NC(=O)Nc3ccccc3F)cc2)n1	11	-7	-1	11*
CNCC(=O)Nc1c(C)n[nH]c1C	4	-1	-9	14*
COc1ccc(-n2c(C)cc(/C=C3\SC(=S)NC3=O)c2C)cc1	14	45*	1	-3
O=C1C=C(N2CCN(C(=O)c3ccccc3)CC2)C2(CCCCC2)O1	4	-2	-7	11*
Cc1nc(SCC(=O)NCC2CCCO2)c2c3c(sc2n1)CCC3 (centres undefined)	-2	-1	-3	20*
COc1cc(/C=N/NC(=O)c2cc(-c3ccc4c(c3)OCO4)n[nH]2)ccc1O	8	12	-6	28*
O=S(=O)(O)c1cc(O)c2cc(Nc3ccccc3)ccc2c1	43*	15	5	-2
O=[N+]([O-])c1cc(C(F)(F)F)ccc1NCCCCNS(=O)(=O)c1ccc(Cl)cc1	11	-6	36	9
CC(C)N1CCCCC(NC(=O)c2cccc(C(F)(F)F)c2)C1=O (centres undefined)	-1	.	.	.
SMILES	rCAG RNA binder	NadD block	FAS-TE inh	GRIN3A LBD mod
CCN(CC)CCN1C(=O)c2ccccc2NC1c1ccc(C)cc1 (centres undefined)	0	-8	-6	14*
O=C(CNS(=O)(=O)c1ccc(Cl)s1)N1CCN(c2ccccn2)CC1	1	.	.	.
N#Cc1ccc(-n2c(-c3ccccc3)nnc2-c2ccccc2)cc1C#N	1	-6	43	0
CCCOP(=O)(c1ccc(N(C)C)cc1)C(Nc1ccccc1)c1ccc(N(C)C)cc1 (centres undefined)	5	7	5	-3
COc1cc2c(cc1NC(=O)c1ccncc1)oc1ccccc12	.	0	12	22*
C#CCC1c2ccccc2CCN1CC=C (centres undefined)	4	.	.	.
O=[N+]([O-])c1cccc(N/N=C/c2cccc(O)c2O)c1	26	11	22	21*
Cc1ccc(S(=O)(=O)N2CCCCC2CCNC(=O)C(=O)NCc2ccco2)cc1 (centres undefined)	-3	-4	-2	18*
CC(=O)Nc1ccc2c(c1)C(=O)c1ccccc1C2=O	9	0	5	0
Cc1cccc(Cn2cc(COC(=O)NCCc3c[nH]c4ccccc34)nn2)c1	5	.	.	.
CCCCNC(=S)Nc1ccc2cn[nH]c2c1	-1	-3	-13	21*
CCCc1cc(C(=O)Nc2cccc(Cl)c2)no1	-1	-4	14	13*
CCn1c(C)cc(/C=C2\NC(=O)N(CC(=O)Nc3ccc(F)cc3)C2=O)c1C	9	11	-6	-1
CCOC(=O)[C@]12CCCC3=C1N(CCC3)C(=O)[C@@H](CC(=O)NCc1ccc(OC)c(OC)c1)C2	-1	.	.	.
O=C(Nc1cccc([N+](=O)[O-])c1)Nc1cccc([N+](=O)[O-])c1	13	4	28	26*
